Assay [1] in a line: qHTS profiling of the MIPE4 collection as inhibitors of Plasmodium falciparum (3D7) proliferation (AID 743344; call rule not given here;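 note: scaled between DMSO vehicle wells and 0.29 µM artemisinin as full inhibition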). As to conditions: P. falciparum 3D7 in erythrocytes, SYBR Green DNA fluorescence, 72 h; at 28.5 µM unless noted. Put shortly: (§1)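 Parasite DNA was quantified by SYBR Green I fluorescence (ex 485, em 535 nm) after overnight lysis in saponin/Triton buffer at room temperature. Cultures at 0.3% parasitemia and 2.5% hematocrit were first exposed to compound for 72 h at 37 C; signals were normalised to artemisinin (0.29 uM) and vehicle wells.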
(qHTS replaces the single test concentration by a dilution series.)

The nature of assay [2]: qHTS profiling of the MIPE4 collection as inhibitors of Plasmodium falciparum (HB3) proliferation (AID 743347; call rule not given here;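 note: plate controls were DMSO vehicle wells for no effect and artemisinin wells for full effect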). As to conditions: P. falciparum HB3 in erythrocytes, SYBR Green DNA, 72 h; at 28.5 µM unless noted. Put shortly:
as §1

The nature of assay [3]: qHTS for Inhibitors of the Functional Ribonucleoprotein Complex (vRNP) of Lassa (LASV) Arenavirus: LASV Primary Screen - GLuc reporter signal (AID 1347082; calls by dose curve; tested in HEK293 reporter line; note: % is set by controls: 0 for no effect and ±100 for the full control effect; nearly all actives have a fitted effect of over 60% in size).
Assay [4] in a line: qHTS for Inhibitors of the Functional Ribonucleoprotein Complex (vRNP) of Lassa (LASV) Arenavirus: Viability assay - alamar blue signal for LASV Primary Screen (AID 1347083; calls by dose curve; tested in HEK293 reporter line; note: % is set by controls: 0 for no effect and ±100 for the full control effect; nearly all actives have a fitted effect of over 80% in size).
The nature of assay [5]: qHTS for Inhibitors of the Functional Ribonucleoprotein Complex (vRNP) of Lymphocytic Choriomeningitis Arenaviruses (LCMV): Viability assay - alamar blue signal for LCMV Primary Screen (AID 1347085; calls by dose curve; tested in HEK293 reporter line; note: % is set by controls: 0 for no effect and ±100 for the full control effect; nearly all actives have a fitted effect of over 80% in size).
Assay [6] addresses Nucleoprotein (Lymphocytic choriomeningitis virus (strain Armstrong)) (UniProt P09992). In words: qHTS for Inhibitors of the Functional Ribonucleoprotein Complex (vRNP) of Lymphocytic Choriomeningitis Arenaviruses (LCMV): LCMV Primary Screen - GLuc reporter signal (AID 1347086). Note: % is set by controls: 0 for no effect and ±100 for the full control effect; nearly all actives have a fitted effect of over 70% in size.
The nature of assay [7]: Cytotoxicity counterscreen for inhibitors of SARS-CoV-2 cell entry (AID 1645845). Note: nearly all actives have a fitted effect of over 50% in size. An outline of the steps: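 After a 15 min room-temperature ATPLite 1step step, luminescence reflected ATP remaining in HEK293-ACE2 cells exposed to compound for 1 h plus 48 h at 37 C, with percent activity set by cell and no-cell controls.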
A general note: The purpose of a counterscreen is to sort out artefacts and off-target activity.

Assay [8] in a line: Primary qHTS to identify inhibitors of SARS-CoV-2 cell entry (AID 1645846). Note: nearly all actives have a fitted effect of over 45% in size. As to conditions: activity change, negative = inhibition: at 57.1 µM (top of the series) unless noted. An outline of the steps: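 HEK293-ACE2 (Expi293F, stable hACE2), 1500 cells/well, o/n 37C; cpd 23 nL pin, 1 h; MLV-PP w/ SARS-CoV-2-S (Wuhan-Hu-1, Δ19 C-term); 48 h 37C; Bright-Glo luminescence; normalized vs S-PP and bald PP.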

Assay [9] deals with Nuclear receptor subfamily 1 group I member 3 (Homo sapiens) (UniProt Q14994). In words: Primary qHTS for antagonist of constitutive androstane receptor (CAR) against the NCATS DSHEA and TCM libraries (AID 1794836; active = well fitted curve in the direction sought with a large enough effect; an effect the other way counts as inactive or inconclusive). An outline of the steps:
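HepG2 cells stably carrying hCAR and a CYP2B6 luciferase reporter (2,500 cells/well) attached for 5 h, then received compounds with 48 uM CITCO for 24 h at 37C. ONE-Glo luminescence read antagonism; CellTiter-Fluor (405/540 nm) gave viability.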

Assay [10] addresses Alpha-galactosidase (Coffea arabica) (UniProt Q42656). In words: Counterscreen for Glucocerebrosidase Inhibitors: qHTS Assay for Coffee Bean alpha-Galactosidase at pH 4.5 (AID 957; active = well fitted curve in the direction sought with a large enough effect; an effect the other way counts as inactive or inconclusive;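 note: plate controls were enzyme alone for no effect and no enzyme for full effect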). An outline of the steps: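 Quantitative HTS of compounds (0.7 nM to 77 uM) against coffee bean alpha-galactosidase at pH 4.5, measuring 4-methylumbelliferone fluorescence released from 80 uM substrate.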

Assay [11] shares this target. In words: Counterscreen for Glucocerebrosidase Inhibitors: qHTS Assay for Coffee Bean alpha-Galactosidase at pH 5.9 (AID 998; active = well fitted curve in the direction sought with a large enough effect; an effect the other way counts as inactive or inconclusive;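 note: plate controls were uninhibited enzyme for no effect and no-enzyme basal signal for full effect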). An outline of the steps: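 In 50 mM citric acid pH 5.9 with 0.005% Tween-20, coffee bean enzyme hydrolyses 80 uM 4-MU alpha-D-galactopyranoside over 20 min at RT. Activity is normalized to controls; AC50 comes from Hill-modelled concentration-response data.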

The nature of assay [12]: Validation screen for inhibitors of Lassa infection (AID 463096). Note: % is set by controls: 0 for no effect and ±100 for the full control effect.
Assay [13] in a line: Inducers of the Endoplasmic Reticulum Stress Response (ERSR) in human glioma: Validation (AID 504836; active = well fitted curve in the direction sought with a large enough effect; an effect the other way counts as inactive or inconclusive; note: 0% is about no effect). Put shortly:
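Stably transfected U87-MG human glioma cells carrying a GRP78-based luminescent sensor were seeded at 1000 cells/well, pin-dosed with compounds and incubated 16 h. Luciferase reagent was then added, and end-point luminescence was read after 10 min at room temperature.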

Inconclusive results are not listed. Activity calls are given as the source filed them. Unless noted, calls come from the whole dose curve.

Sequence of Nucleoprotein (Lymphocytic choriomeningitis virus (strain Armstrong)) (P09992 whole entry, looked up): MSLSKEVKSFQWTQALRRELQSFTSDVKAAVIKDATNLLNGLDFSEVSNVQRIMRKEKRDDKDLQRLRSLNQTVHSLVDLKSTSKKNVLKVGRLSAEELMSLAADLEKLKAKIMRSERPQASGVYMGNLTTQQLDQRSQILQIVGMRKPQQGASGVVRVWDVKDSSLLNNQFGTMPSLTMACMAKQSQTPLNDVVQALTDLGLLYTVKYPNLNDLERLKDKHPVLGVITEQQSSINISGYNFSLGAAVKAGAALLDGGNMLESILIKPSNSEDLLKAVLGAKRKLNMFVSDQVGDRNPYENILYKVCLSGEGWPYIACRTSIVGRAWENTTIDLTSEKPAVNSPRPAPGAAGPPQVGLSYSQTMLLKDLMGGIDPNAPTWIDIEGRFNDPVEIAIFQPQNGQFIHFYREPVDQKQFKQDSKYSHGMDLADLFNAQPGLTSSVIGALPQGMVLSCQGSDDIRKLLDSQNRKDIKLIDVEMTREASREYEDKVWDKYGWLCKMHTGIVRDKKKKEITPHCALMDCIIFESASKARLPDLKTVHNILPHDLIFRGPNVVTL
Sequence of Alpha-galactosidase (Coffea arabica) (Q42656 whole entry, looked up): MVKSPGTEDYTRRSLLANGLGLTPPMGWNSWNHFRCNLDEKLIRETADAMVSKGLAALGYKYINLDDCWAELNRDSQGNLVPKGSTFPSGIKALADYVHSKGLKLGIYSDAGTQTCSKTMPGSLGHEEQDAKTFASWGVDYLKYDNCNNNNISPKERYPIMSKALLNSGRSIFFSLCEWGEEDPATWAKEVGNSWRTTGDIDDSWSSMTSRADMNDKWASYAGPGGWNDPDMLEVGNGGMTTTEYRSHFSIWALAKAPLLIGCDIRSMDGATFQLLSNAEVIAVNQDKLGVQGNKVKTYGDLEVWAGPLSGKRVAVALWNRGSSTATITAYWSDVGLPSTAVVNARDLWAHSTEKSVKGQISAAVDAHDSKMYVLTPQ
Sequence of Nuclear receptor subfamily 1 group I member 3 (Homo sapiens) (Q14994 whole entry, looked up): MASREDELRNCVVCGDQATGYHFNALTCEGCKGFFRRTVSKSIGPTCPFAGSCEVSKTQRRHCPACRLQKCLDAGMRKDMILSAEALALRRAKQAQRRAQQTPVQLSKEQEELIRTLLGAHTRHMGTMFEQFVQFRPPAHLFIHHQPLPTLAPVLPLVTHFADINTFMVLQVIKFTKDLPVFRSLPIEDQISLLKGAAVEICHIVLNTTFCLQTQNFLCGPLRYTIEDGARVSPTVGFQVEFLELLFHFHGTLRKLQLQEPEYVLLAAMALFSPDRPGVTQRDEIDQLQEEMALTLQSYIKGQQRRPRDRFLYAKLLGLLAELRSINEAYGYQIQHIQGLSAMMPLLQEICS

The compound `CC[C@H](C=C[C@@H](C)[C@H]1CC[C@H]2[C@@H]3CC=C4C[C@@H](O)CC[C@]4(C)[C@@H]3CC[C@]12C)C(C)C` yielded a parasite growth, % of DMSO control in [1] of 84.3% [at 9.64 µM]. Besides, the growth, % of control in [2] was 89% [at 9.64 µM]. The Potency result in assay [3], in [4], in assay [5], in assay [6], in assay [7] and in assay [8] was “inactive” throughout.

As for `C=C(C)[C@@H]1CC[C@]2(C(=O)O)CC[C@]3(C)[C@H](CC[C@@H]4[C@@]5(C)CC[C@H](O)C(C)(C)[C@@H]5CC[C@]43C)[C@@H]12`, the parasite growth, % of DMSO control in assay [1] was 60.5%. The compound further gave a growth, % of control in assay [2] of 208%. The Potency result in assay [3], in assay [4], in [5], in [6], in [7] and in [8] was “inactive” throughout. For the same compound, the Potency result in assay [9] is “inactive”.

On to `Cc1ccc(C(=O)N(CCCN)[C@@H](c2oc3cc(Cl)ccc3c(=O)c2Cc2ccccc2)C(C)C)cc1`, for which the Potency result in [3], in assay [4], in assay [5] and in assay [6] was “inactive” in each case. For the same compound, the activity change, negative = inhibition in assay [8] is -98.4%.

In the case of `N#C/C(=C\c1ccc(O)c(O)c1)C(=O)NCc1ccccc1`, the compound was called inactive in assay [10], in assay [11] and in assay [13]. The Potency result in [12], in assay [3], in [4], in [5], in assay [6] and in [7] was “inactive” in each case.

For `COc1nccc(-c2c(-c3ccc(F)cc3)ncn2C2CCNCC2)n1`, the Potency entry in [3], in assay [4], in assay [5], in assay [6], in [7] and in [8] was “inactive” in each case.

The values above are taken from PubChem BioAssay (NCATS).
